Results on 40 targets are retold here after the supplement of paper PMC11732987, “Enantioselective OTUD7B fragment discovery through chemoproteomics screening and high-throughput optimisation” (Communications Chemistry, 2025).

A number with no mark means an inactive call.

Sequence of UniProt Q01804 (Q01804 whole entry): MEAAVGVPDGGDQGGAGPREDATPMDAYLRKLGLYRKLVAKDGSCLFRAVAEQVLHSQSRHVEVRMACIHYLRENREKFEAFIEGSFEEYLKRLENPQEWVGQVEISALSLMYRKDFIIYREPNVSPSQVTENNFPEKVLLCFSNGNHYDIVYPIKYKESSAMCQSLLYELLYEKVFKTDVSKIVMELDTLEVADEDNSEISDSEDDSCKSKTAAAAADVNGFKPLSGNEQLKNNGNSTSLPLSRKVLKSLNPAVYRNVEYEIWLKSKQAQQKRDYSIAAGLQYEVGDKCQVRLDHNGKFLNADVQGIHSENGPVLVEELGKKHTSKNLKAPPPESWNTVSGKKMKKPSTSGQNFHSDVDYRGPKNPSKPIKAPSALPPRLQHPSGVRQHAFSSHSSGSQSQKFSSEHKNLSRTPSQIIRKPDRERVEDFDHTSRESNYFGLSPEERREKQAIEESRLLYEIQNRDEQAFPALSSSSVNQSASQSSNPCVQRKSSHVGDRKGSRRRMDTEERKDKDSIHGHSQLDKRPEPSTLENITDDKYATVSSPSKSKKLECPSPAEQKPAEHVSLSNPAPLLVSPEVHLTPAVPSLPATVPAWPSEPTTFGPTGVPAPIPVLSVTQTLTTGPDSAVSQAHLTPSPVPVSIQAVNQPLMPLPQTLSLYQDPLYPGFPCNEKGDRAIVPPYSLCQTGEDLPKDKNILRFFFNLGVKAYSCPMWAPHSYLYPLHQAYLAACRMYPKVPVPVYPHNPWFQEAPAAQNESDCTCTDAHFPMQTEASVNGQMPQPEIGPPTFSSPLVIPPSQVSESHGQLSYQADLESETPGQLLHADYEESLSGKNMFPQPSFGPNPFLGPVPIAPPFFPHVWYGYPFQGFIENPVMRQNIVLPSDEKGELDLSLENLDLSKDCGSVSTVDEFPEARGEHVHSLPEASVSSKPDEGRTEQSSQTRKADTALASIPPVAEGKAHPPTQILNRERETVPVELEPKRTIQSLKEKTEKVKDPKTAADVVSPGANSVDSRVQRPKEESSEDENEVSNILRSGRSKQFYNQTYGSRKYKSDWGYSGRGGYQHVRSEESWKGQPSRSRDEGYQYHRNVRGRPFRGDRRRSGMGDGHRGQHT
Sequence of UniProt Q96JH7 (Q96JH7 whole entry): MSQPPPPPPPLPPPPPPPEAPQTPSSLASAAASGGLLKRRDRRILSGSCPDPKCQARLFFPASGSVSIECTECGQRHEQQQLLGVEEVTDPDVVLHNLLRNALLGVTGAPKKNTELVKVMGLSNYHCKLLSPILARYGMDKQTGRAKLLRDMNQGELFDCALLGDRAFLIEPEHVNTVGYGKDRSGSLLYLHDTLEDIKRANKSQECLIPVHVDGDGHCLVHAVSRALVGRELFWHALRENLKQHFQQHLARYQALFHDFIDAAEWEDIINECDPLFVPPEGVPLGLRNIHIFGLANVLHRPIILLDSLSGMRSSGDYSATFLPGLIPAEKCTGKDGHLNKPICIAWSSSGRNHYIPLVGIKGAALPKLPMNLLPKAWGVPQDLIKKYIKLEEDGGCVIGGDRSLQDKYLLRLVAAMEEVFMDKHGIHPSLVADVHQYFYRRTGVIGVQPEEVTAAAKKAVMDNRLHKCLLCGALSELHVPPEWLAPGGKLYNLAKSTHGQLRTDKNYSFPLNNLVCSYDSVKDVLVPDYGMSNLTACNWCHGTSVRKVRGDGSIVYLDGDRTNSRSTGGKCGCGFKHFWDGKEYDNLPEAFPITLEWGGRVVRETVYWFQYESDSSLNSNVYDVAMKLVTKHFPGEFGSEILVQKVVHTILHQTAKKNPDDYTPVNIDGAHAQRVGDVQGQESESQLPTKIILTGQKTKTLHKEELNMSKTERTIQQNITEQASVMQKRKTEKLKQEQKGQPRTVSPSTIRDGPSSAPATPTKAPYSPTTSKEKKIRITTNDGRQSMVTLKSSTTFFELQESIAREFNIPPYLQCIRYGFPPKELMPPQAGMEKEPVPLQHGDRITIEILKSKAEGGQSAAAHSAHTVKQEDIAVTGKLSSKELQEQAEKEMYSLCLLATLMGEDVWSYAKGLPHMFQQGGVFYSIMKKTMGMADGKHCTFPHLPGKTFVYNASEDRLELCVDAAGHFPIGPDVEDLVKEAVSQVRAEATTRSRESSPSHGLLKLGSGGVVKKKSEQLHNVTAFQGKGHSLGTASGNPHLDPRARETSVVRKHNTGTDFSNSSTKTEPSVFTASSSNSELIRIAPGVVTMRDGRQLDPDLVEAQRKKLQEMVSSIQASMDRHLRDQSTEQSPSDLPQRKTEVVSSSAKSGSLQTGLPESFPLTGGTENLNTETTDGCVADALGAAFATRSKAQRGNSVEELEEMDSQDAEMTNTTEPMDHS
Sequence of UniProt Q96RU2 (Q96RU2 whole entry): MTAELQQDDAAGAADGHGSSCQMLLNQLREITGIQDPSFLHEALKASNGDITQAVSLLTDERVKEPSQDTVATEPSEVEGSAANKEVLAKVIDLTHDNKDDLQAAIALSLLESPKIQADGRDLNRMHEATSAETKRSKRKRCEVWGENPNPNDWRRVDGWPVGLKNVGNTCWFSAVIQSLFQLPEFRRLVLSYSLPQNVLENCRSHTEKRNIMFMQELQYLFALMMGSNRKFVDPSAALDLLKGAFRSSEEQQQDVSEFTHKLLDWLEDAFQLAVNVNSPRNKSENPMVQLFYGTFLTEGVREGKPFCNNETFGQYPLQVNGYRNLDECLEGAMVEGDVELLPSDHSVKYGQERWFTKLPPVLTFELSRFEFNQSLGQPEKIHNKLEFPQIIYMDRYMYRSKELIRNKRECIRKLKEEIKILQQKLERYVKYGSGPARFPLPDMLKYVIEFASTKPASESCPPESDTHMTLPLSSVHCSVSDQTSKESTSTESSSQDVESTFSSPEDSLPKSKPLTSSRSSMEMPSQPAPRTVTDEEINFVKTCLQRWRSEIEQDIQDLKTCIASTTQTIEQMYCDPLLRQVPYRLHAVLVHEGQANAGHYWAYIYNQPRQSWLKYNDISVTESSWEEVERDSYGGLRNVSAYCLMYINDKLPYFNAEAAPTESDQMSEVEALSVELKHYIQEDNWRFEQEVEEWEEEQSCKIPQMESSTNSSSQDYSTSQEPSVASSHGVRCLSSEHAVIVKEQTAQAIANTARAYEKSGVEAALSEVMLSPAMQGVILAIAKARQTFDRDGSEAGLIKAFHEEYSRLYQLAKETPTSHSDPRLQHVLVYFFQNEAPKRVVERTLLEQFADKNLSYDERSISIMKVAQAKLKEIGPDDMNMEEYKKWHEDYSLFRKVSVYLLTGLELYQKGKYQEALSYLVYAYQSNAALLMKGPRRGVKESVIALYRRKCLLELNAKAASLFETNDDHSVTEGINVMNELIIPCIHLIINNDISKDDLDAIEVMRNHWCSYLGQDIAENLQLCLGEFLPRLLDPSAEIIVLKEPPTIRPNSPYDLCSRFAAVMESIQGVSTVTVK
Sequence of UniProt Q70EL1 (Q70EL1 whole entry): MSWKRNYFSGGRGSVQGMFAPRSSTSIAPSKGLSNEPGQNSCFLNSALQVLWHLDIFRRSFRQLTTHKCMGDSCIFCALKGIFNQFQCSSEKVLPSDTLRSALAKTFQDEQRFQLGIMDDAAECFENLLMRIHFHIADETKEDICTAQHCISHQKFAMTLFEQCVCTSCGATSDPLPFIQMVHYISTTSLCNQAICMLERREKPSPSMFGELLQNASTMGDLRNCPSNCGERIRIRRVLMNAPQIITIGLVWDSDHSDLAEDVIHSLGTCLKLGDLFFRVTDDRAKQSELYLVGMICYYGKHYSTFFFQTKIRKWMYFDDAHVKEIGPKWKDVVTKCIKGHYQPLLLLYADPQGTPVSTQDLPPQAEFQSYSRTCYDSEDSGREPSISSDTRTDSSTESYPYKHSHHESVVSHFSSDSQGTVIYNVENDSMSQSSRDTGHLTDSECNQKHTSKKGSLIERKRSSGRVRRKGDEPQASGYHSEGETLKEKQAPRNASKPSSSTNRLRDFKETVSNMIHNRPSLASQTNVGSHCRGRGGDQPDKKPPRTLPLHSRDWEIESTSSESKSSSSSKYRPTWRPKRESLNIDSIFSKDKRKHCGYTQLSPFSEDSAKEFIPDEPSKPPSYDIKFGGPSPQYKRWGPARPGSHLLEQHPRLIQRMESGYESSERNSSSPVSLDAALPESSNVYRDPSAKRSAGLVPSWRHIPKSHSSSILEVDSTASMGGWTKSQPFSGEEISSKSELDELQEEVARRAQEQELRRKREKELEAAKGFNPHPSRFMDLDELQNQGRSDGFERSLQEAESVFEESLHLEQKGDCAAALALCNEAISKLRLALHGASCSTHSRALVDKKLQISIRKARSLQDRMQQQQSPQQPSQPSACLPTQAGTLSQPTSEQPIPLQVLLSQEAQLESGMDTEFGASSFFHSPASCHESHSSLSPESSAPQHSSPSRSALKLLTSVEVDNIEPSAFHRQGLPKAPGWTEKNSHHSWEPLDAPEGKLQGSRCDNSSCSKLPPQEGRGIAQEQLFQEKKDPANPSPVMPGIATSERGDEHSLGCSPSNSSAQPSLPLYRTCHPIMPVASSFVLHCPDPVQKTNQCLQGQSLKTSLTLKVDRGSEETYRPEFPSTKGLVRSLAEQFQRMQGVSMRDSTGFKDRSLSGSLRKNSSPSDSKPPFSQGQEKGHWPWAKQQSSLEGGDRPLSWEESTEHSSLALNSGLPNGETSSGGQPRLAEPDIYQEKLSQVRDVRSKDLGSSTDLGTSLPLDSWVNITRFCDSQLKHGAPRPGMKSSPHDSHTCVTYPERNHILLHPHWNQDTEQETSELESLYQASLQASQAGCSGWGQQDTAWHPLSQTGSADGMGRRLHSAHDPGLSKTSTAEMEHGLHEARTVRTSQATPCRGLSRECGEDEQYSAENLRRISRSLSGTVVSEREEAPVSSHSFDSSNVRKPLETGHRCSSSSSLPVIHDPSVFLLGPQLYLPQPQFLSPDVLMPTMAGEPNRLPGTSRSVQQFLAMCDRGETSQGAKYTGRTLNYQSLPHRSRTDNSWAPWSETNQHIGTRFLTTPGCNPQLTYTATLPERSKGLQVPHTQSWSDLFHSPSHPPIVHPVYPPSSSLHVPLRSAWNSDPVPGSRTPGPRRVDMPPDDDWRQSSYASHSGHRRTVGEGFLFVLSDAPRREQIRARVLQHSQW

Compound in this assay: ClCC(=O)NC(C1CC1)C1CC1
The assay can be described thus: log2 ratio of Biotin-Ahx-Ub-VS probe labelling (fragment/DMSO); higher = less target engagement (more negative = stronger competition), active = hit call of the paper (q ≤ 0.05, log2 ratio ≤ -1). The settings on record: compound concentration: 200 uM; treatment time: 3 h. How it is done:
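Competitive ABPP in HEK293T cell lysate. Lysates were treated with each chloroacetamide fragment at 200 µM for 3 h, then with Biotin-Ahx-Ub-VS (0.5 µM, 1 h), NeutrAvidin-enriched and analysed by diaPASEF LC-MS/MS. Protein LFQ was median-normalised; average log2 ratio is fragment/DMSO from an unpaired t-test (n=3 treated, n=44 DMSO). Hits: q ≤ 0.05, log2 ratio ≤ -1, unique peptides ≥ 2.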
As to COPS5 (UniProt Q92905), the “log2 ratio of Biotin-Ahx-Ub-VS probe labelling” value (“log2 ratio” below) was -0.232. USP54 (UniProt Q70EL1): the “log2 ratio” value is -0.749. As to YOD1 (UniProt Q5VVQ6), the “log2 ratio” value is -0.0299. To USP24 (UniProt Q9UPU5) belongs -0.346.

In the case of OTUD7B (UniProt Q6GQQ9), the “log2 ratio” value was -1.44 (active). To OTUD6B (UniProt Q8N6M0) belongs -0.29.

For the target BAP1 (UniProt Q92560), the “log2 ratio” value was -0.654. The value for USP4 (UniProt Q13107) was -0.162; that for USP34 (UniProt Q70CQ2) was -0.194; that for UCHL5 (UniProt Q9Y5K5) was -0.00772.

As for ATXN3 (UniProt P54252), the “log2 ratio” value was 0.0786.

With USP16 (UniProt Q9Y5T5), the “log2 ratio” value was -0.253. For UniProt O00487, the “log2 ratio” value is -0.179. For the target UniProt O00507, the “log2 ratio” value was -0.0912. For the target USP36 (UniProt Q9P275), the “log2 ratio” value is -0.148. Regarding UCHL3 (UniProt P15374), the “log2 ratio” value is 0.117. With EIF3F (UniProt O00303), the “log2 ratio” value is -0.0875. Consider USP14 (UniProt P54578), for which the “log2 ratio” value was -0.411. As for UniProt Q8TE49, the “log2 ratio” value was -0.531. For the target UCHL1 (UniProt P09936), the “log2 ratio” value was -1.28 (active). The value for USP25 (UniProt Q9UHP3) was -0.502. The value for USP5 (UniProt P45974) was -0.319; that for UniProt Q5T2D3 was -0.0205; that for UniProt Q9UGI0 was -0.0131. In the case of FAM105A (UniProt Q9NUU6), the “log2 ratio” value is -0.0106.

Consider USP9X (UniProt Q93008), for which the “log2 ratio” value is -0.125. With EIF3H (UniProt O15372), the “log2 ratio” value was -0.0951. To USP7 (UniProt Q93009) belongs -0.307; to USP15 (UniProt Q9Y4E8), -0.268. As to USP47 (UniProt Q96K76), the “log2 ratio” value was -0.205. UniProt Q9P2H5: the “log2 ratio” value was -0.0753. To USP28 (UniProt Q96RU2) belongs -0.446.

For OTUD4 (UniProt Q01804), the “log2 ratio” value is -0.457.

Regarding USP39 (UniProt Q53GS9), the “log2 ratio” value is -0.194. The value for ALG13 (UniProt Q9NP73) was 0.189; that for VCPIP1 (UniProt Q96JH7) was -0.276; that for USP8 (UniProt P40818) was -0.0528.

Turning to USP48 (UniProt Q86UV5), the “log2 ratio” value was 0.01. To OTUD5 (UniProt Q96G74) belongs -0.0756. The value for USP10 (UniProt Q14694) was -0.045.
